# Rows were chosen to be rich in hits. Some 7.4% of all compounds tested hit in one or more screens of this group.
# SMN2 splice up: qHTS Assay for Enhancers of SMN2 Splice Variant Expression. Potency, µM (titrated, usually from 46.1 µM), actives largely listed as activators. 2.8% of 210,000 active. HEK293 SMN2-luciferase splicing reporter, luminescence, 30-36 h; further: nearly all actives have a fitted effect of over 55% in size
#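 HEK293 cells carry an SMN2 […]–luciferase reporter in which exon 7 inclusion puts luciferase in frame. Cells were plated 10-12 h before compound addition, then incubated 30-36 h at 37C. ONE-Glo luminescence was read; sodium butyrate at 4.5 mM final served as control.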
# Rab9 prom act: qHTS Assay for Rab9 Promoter Activators | Potency, µM (titrated, usually from 9.22 µM), actives largely listed as activators | Huh7 Rab9 promoter-luciferase reporter, luminescence, 24 h | 2.8% of 320,000 active; further: nearly all actives have a fitted effect of over 60% in size
#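 Steps: seed 1500 Huh7 Rab9-luc cells per well, rest 2 h at 37 °C; add compound in DMSO; incubate 24 h; add luciferase reagent, 10 min ambient; read luminescence.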
# ELG1 genotox: qHTS screen for small molecules that induce genotoxicity in human embryonic kidney (HEK293T) cells expressing luciferase-tagged ELG1 | HEK293T ELG1-luciferase reporter, luminescence, 16 h | 1.3% of 330,000 active | Potency, µM (doses to about 46 µM), hits mostly activators; further: nearly all actives have a fitted effect of over 60% in size
#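 HEK293T cells expressing luciferase-tagged ELG1 were exposed to compound or DMSO vehicle for 16 hr at 37 °C and 5% CO2. Luciferase activity was then measured with ONE-Glo after 30 min at room temperature.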
# NPC1 prom act: qHTS Assay for NPC1 Promoter Activators. Potency, µM (doses to about 9.22 µM), most hits filed as activators. Huh7 NPC1 promoter luciferase reporter, 24 h. AID 485313, 2010. 2.4% of 320,000 active; further: nearly all actives have a fitted effect of over 60% in size
#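 Huh7 reporter cells (NPC1 promoter driving luciferase) are dosed with compound for 24 h at 37 °C, 5% CO2; luciferase detection reagent is then added and luminescence measured after 10 min at ambient temperature.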
# FLuc counter: qHTS profiling assay for firefly luciferase inhibitor/activator using purifed enzyme and Km concentrations of substrates (counterscreen for miR-21 project); Potency, µM (doses to about 57.5 µM), usual class: inhibitors; 6.9% of 360,000 active; Luciferin 4-monooxygenase (Photinus pyralis), P08659; purified FLuc, Km substrates, luminescence inhibition; further: nearly all actives have a fitted effect of over 55% in size
# Target sequence (P08659 whole entry, looked up): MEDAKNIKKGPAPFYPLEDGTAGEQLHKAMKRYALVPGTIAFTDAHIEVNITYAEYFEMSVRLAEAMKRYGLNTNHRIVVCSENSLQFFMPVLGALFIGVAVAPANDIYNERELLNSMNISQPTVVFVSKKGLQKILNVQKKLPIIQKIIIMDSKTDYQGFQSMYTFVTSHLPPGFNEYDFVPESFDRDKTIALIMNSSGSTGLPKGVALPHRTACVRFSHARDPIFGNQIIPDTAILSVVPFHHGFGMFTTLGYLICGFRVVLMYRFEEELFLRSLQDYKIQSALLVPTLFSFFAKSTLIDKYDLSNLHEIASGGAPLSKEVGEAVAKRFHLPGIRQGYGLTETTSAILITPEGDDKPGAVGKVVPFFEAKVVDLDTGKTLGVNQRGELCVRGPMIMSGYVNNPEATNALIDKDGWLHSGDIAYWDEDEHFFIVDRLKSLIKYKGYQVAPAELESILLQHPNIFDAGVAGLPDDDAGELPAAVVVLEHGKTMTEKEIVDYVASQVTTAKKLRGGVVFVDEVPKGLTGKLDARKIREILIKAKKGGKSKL
#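 Biochemical qHTS of compounds, final roughly 60 µM downward over six points, against 10 nM purified firefly luciferase using Km concentrations of substrates (10 uM D-luciferin, 10 uM ATP) in Tris acetate pH 7.5 buffer; luminescence output.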
# Numbers stand for hits; . = inactive; ? = inconclusive; / = no result shown; [ ] = another dose, or the depositor's remark. The call rests on the fitted dose curve; in most records, active means well fitted curve in the direction sought with a large enough effect; inconclusive means small, poorly fitted or top-dose-only effect, or another doubt; inactive means no such curve, though single readings can be large; an effect the other way counts as inactive or inconclusive.
SMILES,SMN2 splice up,Rab9 prom act,ELG1 genotox,NPC1 prom act,FLuc counter
CC(C)OC(=O)[C@@H]1CC[C@H](C)[C@@H](CCC[C@@H]2CC=C[C@H](CC#N)O2)O1,.,/,/,/,/
Cc1ccc2ccc3cc(C(=O)Nc4ccc(C)c(F)c4)nc3c2[nH]1,/,/,/,/,.
Cc1ccc(Nc2nc(N)nc(CSc3nc(C)cc(C)n3)n2)cc1,.,/,/,/,.
O=c1oc(-c2ccc([N+](=O)[O-])cc2)nc2ccc(O)cc12,.,?,.,.,15.1µM
CC(C)(C)C1CCc2sc(C(=O)NNC(=O)CCl)cc2C1 (stereo not given),.,.,?,.,4.78µM
O=C(CCN1C(=O)/C(=C/C=C/c2ccccc2)SC1=S)Nc1cccnc1,?,?,?,.,1.1µM
COc1cc(CN(C(=O)c2ccc(OC(C)C)cc2)c2ccccn2)cc(OC)c1OC,/,/,/,/,.
COc1ccc(NC(=O)C(=O)Nc2cccc3cccnc23)cc1OC,/,?,.,.,.
CC(=O)OCc1nc2ccccc2s1,.,.,?,.,5.36µM
CC(=O)Nc1ccc(NC(=O)c2ccc(COc3ccc(Cl)cc3Cl)o2)cc1,.,/,/,/,.
Cc1cc(NC2CCCC2)n2ncc(-c3ccccc3)c2n1,/,?,0.164µM,?,0.213µM
Cc1cc(C)cc(NC(=O)C2CCCN(C(=O)c3cnn(-c4ccccc4)c3-n3cccc3)C2)c1 (stereo not given),.,/,/,/,.
Cc1ccn2c(c1)nc(=S)n2C(=O)c1ccco1,18µM,1.6µM,?,4µM,1.5µM
CC1=C(C(=O)Nc2cccc(C(F)(F)F)c2)C2(CCCCCC2)OC1=O,/,/,/,/,.
CC(=O)Nc1ccc(N/C=C/C(=O)c2ccc(Cl)cc2)cc1,/,?,.,?,.
O=C(O)/C=C/c1cn(-c2ccccc2)nc1-c1cccc([N+](=O)[O-])c1,/,.,.,.,?
COc1cccc(CNCc2c(C(=O)O)c(C)n(Cc3ccc(F)cc3Cl)c2C)c1OC,.,/,/,/,.
COc1ccc2o/c(=N/NC(=O)c3cccs3)c(C(N)=O)cc2c1,14µM,?,.,?,?
COc1cc(C=O)ccc1OCc1ccccc1Br,?,?,?,?,9.5µM
COc1ccc(/C=N/NC(=O)c2ccc3nc[nH]c3c2)c(OC)c1OC,/,.,.,.,.
Cc1ccc2nc(-c3sc4nc(C)cc(C)c4c3N)[nH]c2c1,2.5µM,?,?,.,0.34µM
Cc1cc(C)cc(OCc2ccc(C(=O)NN)o2)c1,/,.,.,.,.
N/C(=N\OC(=O)Cc1ccccc1[N+](=O)[O-])c1cccc(Br)c1,/,.,.,.,?
COC(=O)c1cc(-c2ccc3ccccc3c2)[nH]c(=O)c1C#N,.[9.22 µM],/,/,/,/
Clc1ccc(-c2cn3nc4c(nc3n2)CCCC4)cc1,1.8µM,0.32µM,?,0.2µM,0.24µM
SMILES,SMN2 splice up,Rab9 prom act,ELG1 genotox,NPC1 prom act,FLuc counter
Cc1ccc(NC(=O)c2ccc3c(c2)OCCO3)cc1C,/,0.316µM,?,0.631µM,0.269µM
CC(=O)c1cccc(NC(=O)C(OC(=O)/C=C/c2ccc3c(c2)OCO3)c2ccccc2)c1 (stereo not given),.,.,.,.,13µM
CCc1ccc(NC(=O)c2[nH]c(C)c(C(C)=O)c2C)cc1,/,1.6µM,?,1.6µM,12µM
CC(=O)Oc1ccc(C(=O)Nc2cccc(C(=O)Nc3ccccc3C(=O)O)c2)cc1,/,.,.,.,11µM
CCOCCCNC(=O)c1cnc2sc(N3CCCCC3)nn2c1=O,/,/,/,/,.
COc1cccc(NC(=O)CSc2nc(=O)n(Cc3ccccn3)c3c2CCC3)c1,/,/,/,/,.
COc1ccc(-c2coc3cc(O)ccc3c2=O)cc1O,/,?,13µM,?,9.5µM
COc1cccc(/C=N/Nc2ccccc2C(=O)O)c1O,/,0.4µM,4.1µM,0.56µM,1.3µM
Cc1cccc(NC(=O)COc2ccccc2)c1,.,.,?,.,.[2.3 µM]
Cc1[nH]n(-c2ccccc2)c(=O)c1/C=N/O,.,.,.,.,.
C=CCc1ccc(OCCOCCN(C)C)c(OC)c1,.,.,.,.,.
COc1ccc(NC(=O)Nc2cc(C)ccc2OC)cc1,.,.,.,.,?
Cc1noc(-c2ccc(Cl)cc2)c1C(=O)O/N=C(\N)c1ccc(C(C)(C)C)cc1,/,.,.,.,.
N#CCCn1c(=O)c(-c2ccccc2)nc2cnc(Oc3ccccc3)nc21,.,/,/,/,/
COc1ccc(-c2nc3c(c4c2C[C@H](c2ccccc2)OC4)CN(S(=O)(=O)c2ccc(C)cc2)CC3)c(C)c1,.[9.22 µM],/,/,/,/
Cc1noc(C)c1S(=O)(=O)Nc1ccc(C(=O)Nc2ccc(Br)cc2)cc1,.,/,/,/,?
Brc1ccc(-c2csc(N3CCCCCC3)n2)cc1,/,.,.,.,8.49µM
CCc1cc2c(=O)c(-c3nc(C)cs3)coc2cc1O,/,?,?,.,1.9µM
O=C(CCSc1ccccc1)N1CCOCC1,13µM,2.8µM,8.2µM,2.8µM,19µM
O=[N+]([O-])c1ccc(/C=N/Nc2nc3ccccc3o2)cc1,/,2µM,?,2µM,.
Clc1ccc(-c2noc(CN3CCCC3)n2)cc1,?,?,10µM,?,19µM
COc1cc2c(cc1OC)C1O[C@](CCCCN3C(=O)c4ccccc4C3=O)(C2)OC2=C1C(=O)CC(C)(C)C2,/,.[1.84 µM],/,.[1.84 µM],.[11.5 µM]
COc1cccc(CNC(=O)c2sc3nc4n(c(=O)c3c2C)CCC4)c1,/,/,/,/,.
O=C(NCC1CCCO1)c1nn2cccnc2c1Cl (stereo not given),22µM,.,?,.,.
CCC(C)NC(=O)CSc1nc2c(sc3ccccc32)c(=O)n1CCc1ccccc1 (stereo not given),/,/,/,/,.
SMILES,SMN2 splice up,Rab9 prom act,ELG1 genotox,NPC1 prom act,FLuc counter
COc1ccc(C(=O)N/N=C/c2ccc3cccc(O)c3n2)cc1,/,.,.,.,?
O=C(Nc1ccc(Br)cc1)c1cc(-c2ccc3c(c2)OCO3)on1,/,.,.,.,.
COc1cc(Cl)ccc1OCc1cc(C(=O)N2C[C@H]3CC[C@H]2C3)no1,/,1.4µM,8.2µM,3.5µM,8.5µM
CCN1C(=O)c2ccccc2S(=O)(=O)c2ccc(C(=O)NCc3ccc(C)cc3)cc21,.,/,/,/,.
CC(C)n1cc(/C=N/NC(=O)COc2cccc3cccnc23)c2ccccc21,/,.,.,.,2.69µM
Cc1cc(NC(=O)c2ccccc2[N+](=O)[O-])ccc1Br,.,?,?,.,17µM
O=C1N=c2ccccc2=C1c1sc(Nc2ccc(O)cc2)nc1O,.,.,.,.,?
COC(=O)c1ccc(OCC(=O)c2ccccc2)cc1,12.6µM,3.16µM,?,3.16µM,7.57µM
O=c1c2ccccc2nnn1CSc1nnc2sc3ccccc3n12,2.24µM,0.316µM,?,0.398µM,1.9µM
Cc1cc(C)c2oc(-c3ccc(Cl)c(NC(=O)c4cccs4)c3)nc2c1,.,/,/,/,4.3µM
CCc1ccc(NC(=O)c2ccc3c(=O)n4c(nc3c2)CCCCC4)cc1,/,.,.,.,17µM
